Records with an inconclusive call do not appear. Active and inactive are the calls of the source. Rule for the calls, unless noted: active = hit-call score of the fitted dose curve at least 0.9, where 1 is the maximum; inactive = score below 0.9.
Assays:
[1] = ACEA_ER_80hr: ACEA Biosciences xCELLigence Real-Time Cell Analysis on Estrogen Receptor Agonism for Proliferation (AID 2282667; active = hit-call score of the fitted dose curve at least 0.9, where 1 is the maximum); settings: T47D proliferation, impedance (xCELLigence), 80 h
In short: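 Real-time electrical impedance tracked growth of the human breast line T47D, with the 80 h post-dosing value used. Dosing spanned eight 1:4 steps down from a 100 uM final top concentration, run in duplicate.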

[2] = APR_HepG2_CellCycleArrest_24hr: Apredica 24-hour HepG2 Assay for Cell Cycle Arrest (AID 2282905); settings: imaging, actives raise or lower the signal;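 note: cell cycle arrest scored as ratio of 2N to 4N nuclear DNA content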
In short: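 Step one: dose HepG2 with test compounds, 0.39–200 uM, 0.5% DMSO, 24 hr. Step two: fix, permeabilize, stain nuclei with Hoechst 33342. Step three: image six fields per well at 20x, quantify DNA content, fit bidirectionally relative to DMSO.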

[3] = APR_HepG2_NuclearSize_24hr: Apredica 24-hour HepG2 Assay for Nuclear Size (AID 2282907); settings: high-content imaging, actives raise or lower the signal
In short: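 After fixation and permeabilization, 24-hr-treated HepG2 cells were stained with Hoechst 33342 and imaged on an ArrayScan (20x). Doses spanned 0.39–200 uM in duplicate. Nuclear diameter changes in either direction were fitted relative to 0.5% DMSO controls.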

[4] = APR_HepG2_CellLoss_24hr: Apredica 24-hour HepG2 Assay for Cell Loss (AID 2282908); settings: high-content imaging;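 for AC50: fit in both directions so a hit may be cell loss or gain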
In short: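 Duplicate wells received compound at ten concentrations (0.39–200 uM; final DMSO 0.5% v/v). After fixation with formaldehyde, nuclei stained with Hoechst 33342 were imaged at 20x. Loss or gain of cell count was fitted relative to DMSO controls.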

[5] = APR_HepG2_MicrotubuleCSK_24hr: Apredica 24-hour HepG2 Assay for Microtubule CSK Stabilty (AID 2282909); settings: HepG2 microtubule cytoskeleton imaging, actives raise or lower the signal
In short: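 Microtubule stability is scored from tubulin immunofluorescence in fixed HepG2 cells imaged at 20x. Cells receive ten compound concentrations up to 200 uM for 24 h; taxol and DMSO serve as positive and negative controls.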

[6] = APR_HepG2_MitoticArrest_24hr: Apredica 24-hour HepG2 Assay for Mitotic Arrest (AID 2282910); settings: high-content imaging, actives raise or lower the signal
In short: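 HepG2, 24 hr dosing, 0.39–200 uM, 0.5% DMSO final. Formaldehyde-fixed, Triton-permeabilised, anti-phospho-histone H3 plus Hoechst. ArrayScan imaging at 20x; bidirectional fit vs DMSO baseline.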

[7] = APR_HepG2_MitoMembPot_24hr: Apredica 24-hour HepG2 Assay for Mitochondrial Membrane Potential (AID 2282911); settings: imaging, actives raise or lower the signal
In short: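 Cells are dosed for 24 hr across 0.39 to 200 uM with solvent held at 0.5% DMSO. They are then stained with 250 nM MitoTracker Red CMXRos for 30 min, fixed in 3.7% formaldehyde and imaged.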

[8] = APR_HepG2_MitoMass_24hr: Apredica 24-hour HepG2 Assay for Mitochondrial Mass (AID 2282912); settings: high-content imaging, actives raise or lower the signal
In short: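 Readout: fluorescence of MitoTracker Red CMXRos (250 nM, added 30 min pre-fixation) in fixed HepG2 cells imaged by HCS. Exposure lasted 24 hr at 0.39–200 uM; increases and decreases were both fitted relative to DMSO.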

[9] = APR_HepG2_p53Act_24hr: Apredica 24-hour HepG2 Assay for p53 Activation (AID 2282913); settings: high-content imaging, actives raise or lower the signal;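 note: p53 protein immunofluorescence averaged per cell in HepG2 with Hoechst nuclei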
In short: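 Human HepG2 liver cells; 24 hr cpd treatment, 0.39–200 uM, 0.5% DMSO final. Fixed in 3.7% formaldehyde, permeabilized with 0.5% Triton X-100, stained with anti-p53/Cy5 plus Hoechst 33342. Six images per well at 20x; gain or loss vs DMSO.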

[10] = APR_HepG2_CellLoss_72hr: Apredica 72-hour HepG2 Assay for Cell Loss (AID 2282915); settings: high-content imaging
In short: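 HepG2 cells exposed 72 h to compound at 0.39–200 uM (10 concentrations, duplicate) in 0.5% DMSO. Fixed with 3.7% formaldehyde and Hoechst 33342-stained. Imaged at 20x; nuclear count gives cell number, fitted bidirectionally versus DMSO.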

[11] = APR_HepG2_CellCycleArrest_72hr: Apredica 72-hour HepG2 Assay for Cell Cycle Arrest (AID 2282914); settings: high-content imaging, actives raise or lower the signal
In short: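 Read-out is Hoechst-stained nuclear DNA content measured by automated fluorescence imaging (20x, six images per well), fitted in both directions relative to DMSO. Human HepG2 liver cells received 0.39–200 uM compound for 72 hr at 0.5% v/v DMSO.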

Measured: AC50

CC(C)C(=O)OCC(C)(C)C(OC(=O)C(C)C)C(C)C (configuration not stated)
not listed: [11]
inactive: all other assays above

CO/C=C(/C(=O)OC)c1ccccc1COc1cccc(C(F)(F)F)n1
active: [1] 20.2 µM | [4] 9.73 µM | [6] 16.8 µM | [7] 16.4 µM | [10] 3.39 µM
not listed: [11]
inactive: all other assays above

OCC(O)CO
inactive: [1]

CCOCCOC(C)=O
not listed: [5]
inactive: all other assays above

Cc1cccc(C)c1N
not listed: [5] | [11]
inactive: all other assays above

c1cc2ccc3cccc4ccc(c1)c2c34
active: [7] 92.1 µM
not listed: [5] | [11]
inactive: all other assays above

CCOP(=S)(OCC)SCSC(C)(C)C
active: [7] 0.0494 µM
not listed: [5] | [11]
inactive: all other assays above

CN(C)CCO
not listed: [5] | [11]
inactive: all other assays above

CCC(C)(c1ccc(O)cc1)c1ccc(O)cc1
inactive: [2] | [3]
active: [1] 285 nM [middle of 4 runs] | [4] 111 µM | [6] 106 µM | [7] 57.6 µM | [8] 127 µM | [9] 101 µM | [10] 108 µM

Clc1ccc(Cl)cc1
not listed: [5]
inactive: all other assays above

c1ccc(-c2ccccc2)cc1
not listed: [5] | [11]
inactive: all other assays above

Clc1ccc(C(Cl)(Cl)Cl)cc1
not listed: [5] | [11]
inactive: all other assays above

Oc1ccc(Cl)cc1Cl
not listed: [5]
inactive: all other assays above

ClC1=C(Cl)[C@]2(Cl)[C@@H]3[C@@H]4C[C@@H]([C@H]5O[C@@H]45)[C@@H]3[C@@]1(Cl)C2(Cl)Cl
active: [1] 10.8 µM | [4] 31.6 µM | [11] 39.2 µM | [10] 34.4 µM
not listed: [5]
inactive: all other assays above

CC1=C2C[C@H]3[C@@H](CC=C4C[C@@H](O)CC[C@@]43C)[C@@H]2CC[C@]12O[C@@H]1C[C@H](C)CN[C@H]1[C@H]2C
active: [4] 20.2 µM | [6] 23.8 µM | [8] 35.4 µM | [10] 25.3 µM
not listed: [5]
inactive: all other assays above

O=C(N[C@H]1CN2CCC1CC2)c1cc2ccoc2cn1
active: [7] 0.0336 µM
not listed: [5] | [11]
inactive: all other assays above

COc1ccc(O)c(C(C)(C)C)c1
active: [1] 1.95 µM
not listed: [5]
inactive: all other assays above

CCCCCCCCCc1ccc(O)cc1
not listed: [5] | [11]
inactive: all other assays above
